Laboratory results from the supplement of paper PMC6609913.
Structures can show the parent of a compound that is named as a salt. ± gives the standard deviation of the averaged measurements. The full ranking holds about 1,300 compounds; the median of “normalised cell viability” is about 1, and the lowest 2% start at about 0.15. Only a selection was taken, and the lowest values are over-represented in it overall.

Test system: V-C8 + BRCA2 (BRCA2-proficient hamster cells)
Assay: normalised cell viability (fraction of plate median); higher = more viable cells (less toxic)
Conditions: 5 µM
Outline: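 Cell viability was measured with a resazurin assay, normalised to the plate median (modified robust per cent of sample) and averaged over triplicate wells. Hamster V-C8 cells lacking BRCA2 and V-C8 cells with BRCA2 restored were seeded in 96-well plates. After 24 h, library drugs from 10 mM DMSO stocks were added at a final 5 μM in 100 μl medium and left for 3 days (screen 1) or 6 days (screen 2), with solvent-only wells alongside.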

CC(=O)Nc1ccc(CC(=O)O)cc1 [Actarit]
normalised cell viability (treatment time: 3 days): 1.038 ± 0.0059 | normalised cell viability (treatment time: 6 days): 1.07 ± 0.12

C[C@@H]1NC(=O)NC1=O [Methylhydantoin-5-(L)]
normalised cell viability (treatment time: 3 days): 0.988 ± 0.053 | normalised cell viability (treatment time: 6 days): 1.07 ± 0.046

OC(CCN1CCCC1)(c1ccccc1)C1CCCCC1 (stereo not given) [Procyclidine hydrochloride]
normalised cell viability (treatment time: 3 days): 0.981 ± 0.047 | normalised cell viability (treatment time: 6 days): 0.987 ± 0.012

COc1cccc2c1C(=O)c1c(O)c3c(c(O)c1C2=O)C[C@@](O)(C(=O)CO)C[C@@H]3O[C@H]1C[C@H](N)[C@@H](O)[C@H](C)O1 [Epirubicin hydrochloride]
normalised cell viability (treatment time: 3 days): 0.136 ± 0.0036 | normalised cell viability (treatment time: 6 days): 0.153 ± 0.024

CN(Cc1cc(Br)cc(Br)c1N)C1CCCCC1 [Bromhexine hydrochloride]
normalised cell viability (treatment time: 3 days): 0.949 ± 0.042 | normalised cell viability (treatment time: 6 days): 1.02 ± 0.072

CCN(CC)C(=O)C1(c2ccccc2)CC1CN (stereo not given) [Milnacipran hydrochloride]
normalised cell viability (treatment time: 3 days): 0.956 ± 0.095 | normalised cell viability (treatment time: 6 days): 0.937 ± 0.048

COc1cccc2c1C(=O)c1c(O)c3c(c(O)c1C2=O)C[C@@](O)(C(C)=O)C[C@@H]3O[C@H]1C[C@H](N)[C@H](O)[C@H](C)O1 [Daunorubicin hydrochloride]
normalised cell viability (treatment time: 3 days): 0.136 ± 0.0082 | normalised cell viability (treatment time: 6 days): 0.128 ± 0.015

CCN1CCCC1CNC(=O)c1cc(S(=O)(=O)CC)c(N)cc1OC (stereo not given) [Amisulpride]
normalised cell viability (treatment time: 3 days): 0.974 ± 0.017 | normalised cell viability (treatment time: 6 days): 0.991 ± 0.058

CC(C)n1c(/C=C/C(O)CC(O)CC(=O)O)c(-c2ccc(F)cc2)c2ccccc21 (stereo not given) [Fluvastatin sodium salt]
normalised cell viability (treatment time: 3 days): 0.134 ± 0.0077 | normalised cell viability (treatment time: 6 days): 0.155 ± 0.013

CC1(C)S[C@@H]2[C@H](NC(=O)[C@H](C(=O)O)c3ccsc3)C(=O)N2[C@H]1C(=O)O [Ticarcillin sodium]
normalised cell viability (treatment time: 3 days): 1.02 ± 0.021 | normalised cell viability (treatment time: 6 days): 1.04 ± 0.097

N[C@H]1CONC1=O [(S)-(-)-Cycloserine]
normalised cell viability (treatment time: 3 days): 1.04 ± 0.043 | normalised cell viability (treatment time: 6 days): 0.917 ± 0.29

CN1CCN(CCCN2c3ccccc3Sc3ccc(S(=O)(=O)N(C)C)cc32)CC1 [Thioproperazine dimesylate]
normalised cell viability (treatment time: 3 days): 0.884 ± 0.11 | normalised cell viability (treatment time: 6 days): 0.834 ± 0.039
